# Activity calls are given as the source filed them.
# Tests used:
# [1] = binders of probe aFSTL3 on microarray, primary screen, stem cell growth factor project, biochemical, small-molecule microarray, fluorescence 635/667 (AID 1064); settings: higher = more signal;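 note: measures binding of the biotinylated anti-FSTL3 antibody to printed compounds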
# [2] = binders from COS7 lysate, DM2A8 probe, primary screen, torsin A project, cell lysate, small-molecule microarray, fluorescence 635/667 (AID 1065); settings: higher = more signal, COS7 lysate expressing mutant human TOR1A
# [3] = binders of probe aFGF2 on microarray, primary screen, stem cell growth factor project, biochemical, small-molecule microarray, fluorescence 635/667 (AID 1067); settings: higher = more signal;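 note: measures binding of biotinylated aFGF2 protein to printed compounds on slides; z-score merges feature fluorescence and signal-to-noise across triplicate slides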
# [4] = binders of probe aFGF10 on microarray, primary screen, stem cell growth factor project, biochemical, small-molecule microarray, fluorescence 635/667 (AID 1071); settings: higher = more signal;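 note: score merges 667 nm spot intensity and signal to noise from triplicate slides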
# [5] = molecular target: Neurogenic locus notch homolog protein 2 (Homo sapiens) (UniProt Q04721); test: Notch2 binders on small-molecule microarrays, primary screen, biochemical, small-molecule microarray, 635 nm fluorescence, stem cell growth factors (AID 1073); settings: Notch2 binding, higher = more signal
# [6] = molecular target: Pro-neuregulin-1, membrane-bound isoform (Homo sapiens) (UniProt Q02297); test: NRG1 binders on small-molecule microarrays, primary screen, psychiatric disease protein project, biochemical, small-molecule microarray, fluorescence 635/667 (AID 1075); settings: NRG1 binding, 635 nm fluorescence, higher = more signal;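 note: score combines 667 nm spot fluorescence with signal to noise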
# Sequence of Pro-neuregulin-1, membrane-bound isoform (Homo sapiens) (Q02297 whole entry, looked up, the tested form may be a part, canonical isoform): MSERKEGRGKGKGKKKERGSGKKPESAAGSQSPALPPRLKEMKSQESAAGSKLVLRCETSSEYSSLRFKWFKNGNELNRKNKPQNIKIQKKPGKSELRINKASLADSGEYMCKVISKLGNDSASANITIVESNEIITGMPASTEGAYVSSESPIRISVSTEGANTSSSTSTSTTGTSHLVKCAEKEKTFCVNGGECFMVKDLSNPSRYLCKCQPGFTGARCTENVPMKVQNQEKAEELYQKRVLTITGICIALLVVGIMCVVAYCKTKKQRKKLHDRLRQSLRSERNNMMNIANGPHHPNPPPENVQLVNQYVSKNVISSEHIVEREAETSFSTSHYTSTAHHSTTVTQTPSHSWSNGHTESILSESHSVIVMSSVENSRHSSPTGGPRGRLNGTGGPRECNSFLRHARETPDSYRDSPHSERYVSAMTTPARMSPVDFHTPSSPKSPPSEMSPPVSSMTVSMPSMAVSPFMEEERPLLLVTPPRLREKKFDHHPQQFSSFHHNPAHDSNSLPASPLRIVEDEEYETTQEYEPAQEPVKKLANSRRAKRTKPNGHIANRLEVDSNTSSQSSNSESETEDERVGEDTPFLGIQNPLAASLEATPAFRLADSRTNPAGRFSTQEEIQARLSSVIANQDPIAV
# [7] = tested on: Neuregulin-1 EGF-like domain; test: binders of neuregulin-1 EGF-like domain, primary screen, biochemical, small-molecule microarray, 635 nm fluorescence (AID 1081); settings: small-molecule microarray binding, higher = more signal;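 note: binding of the protein to compounds printed on small-molecule microarray slides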
# [8] = FRG1 promoter luciferase signal modulators, primary screen, FRG1 inhibition for FSHD, cell-based, C2C12 myotubes, firefly/Renilla luciferase, luminescence (AID 1084); settings: higher = more signal, called active from +8 up or from −8 down
# [9] = binders of probe aFST on microarray, primary screen, stem cell growth factor project, biochemical, small-molecule microarray, fluorescence 635/667 (AID 1086); settings: higher = more signal;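 note: score merges 667 nm fluorescence with signal-to-noise of each printed compound spot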
# [10] = binders of probe aHhip on microarray, primary screen, stem cell growth factor project, biochemical, small-molecule microarray, fluorescence 635/667 (AID 1087); settings: higher = more signal;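 note: score merges spot fluorescence at 667nm with spot signal to noise ratio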
# [11] = tested on: PRMT1 (protein arginine N-methyltransferase 1); test: PRMT1 binders on small-molecule microarrays, primary screen, biochemical, small-molecule microarray, 635 nm fluorescence (AID 1088); settings: small-molecule microarray binding, higher = more signal;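 note: binding of Prmt1 protein to compounds spotted on small-molecule microarray slides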
# [12] = yeast growth modulation, basal conditions, primary screen, YJM789 clinical isolate, OD600, 24 h (AID 1089);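 note: growth of clinical yeast isolate S. cerevisiae YJM 789 seeded 1000 cells per well; test concentration not given here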; settings: S. cerevisiae YJM789 growth, higher = more signal, called active from +8 up or from −8 down
# [13] = fission yeast growth modulation, primary screen, strain 972, OD600, 24 h, no modulator (AID 1090);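 note: basal condition with compound alone and no growth modifier present; test concentration not given here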; settings: S. pombe 972 growth, higher = more signal, called active from +8 up or from −8 down
# [14] = S. cerevisiae growth modulation with rapamycin, primary screen, strain BY4716, OD600, 96 h (AID 1091); settings: higher = more signal, called active from +8 up or from −8 down; note: test concentration not given here
# [15] = molecular target: Torsin-1A-interacting protein 2 (Homo sapiens) (UniProt Q8NFQ8); test: LULL1 binders on small-molecule microarray, primary screen, cell lysate, human LULL1 lysate, 635/667 nm fluorescence (AID 1092); settings: hLULL1 lysate binding, 635 nm fluorescence, higher = more signal;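 note: probe is lysate of COS7 cells overexpressing human LULL1; score merges per-feature 667 nm fluorescence with signal-to-noise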
# Sequence of Torsin-1A-interacting protein 2 (Homo sapiens) (Q8NFQ8 whole entry, looked up): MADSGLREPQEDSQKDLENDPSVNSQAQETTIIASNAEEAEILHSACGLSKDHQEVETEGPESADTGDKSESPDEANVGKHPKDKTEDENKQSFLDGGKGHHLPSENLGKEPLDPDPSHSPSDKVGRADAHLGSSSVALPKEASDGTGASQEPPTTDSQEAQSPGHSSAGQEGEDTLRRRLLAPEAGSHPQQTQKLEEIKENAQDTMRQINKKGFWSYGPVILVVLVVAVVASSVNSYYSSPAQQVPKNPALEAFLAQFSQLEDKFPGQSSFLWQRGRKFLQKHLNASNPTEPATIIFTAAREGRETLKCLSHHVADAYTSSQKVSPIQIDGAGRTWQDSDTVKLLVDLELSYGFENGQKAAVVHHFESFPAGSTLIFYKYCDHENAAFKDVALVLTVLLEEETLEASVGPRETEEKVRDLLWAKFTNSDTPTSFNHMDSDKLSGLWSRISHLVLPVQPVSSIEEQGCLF
# [16] = E. coli growth modulation, two-sided OD650, primary screen, E. coli filamentation project, strain DRC41, 24 h (AID 1093); settings: OD650, 24 h, higher = more signal, called active from +8 up or from −8 down;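 note: MC1000 strain lacking acrAB efflux and sulA so SOS filamentation is blocked; test concentration not given here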
# [17] = small-molecule microarray binders of probe aLefty2, primary screen, biochemical, biotinylated probe, 635/667 nm fluorescence (AID 1094); settings: higher = more signal;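 note: score merges spot fluorescence near 667 nm with spot signal-to-noise ratio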
# [18] = tested on: Noggin (protein binding on small-molecule microarray); test: Noggin binders on small-molecule microarray, primary screen, biochemical, 635/667 nm fluorescence (AID 1095); settings: 635 nm fluorescence, higher = more signal;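 note: score merges 667 nm feature fluorescence with signal to noise over triplicate slides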
# [19] = molecular target: Neurogenic locus notch homolog protein 3 (Homo sapiens) (UniProt Q9UM47); test: NOTCH3 binders on small-molecule microarray, primary screen, biochemical, 635/667 nm fluorescence (AID 1096); settings: NOTCH3 binding, 635 nm fluorescence, higher = more signal
# Sequence of Neurogenic locus notch homolog protein 3 (Homo sapiens) (Q9UM47 whole entry, looked up): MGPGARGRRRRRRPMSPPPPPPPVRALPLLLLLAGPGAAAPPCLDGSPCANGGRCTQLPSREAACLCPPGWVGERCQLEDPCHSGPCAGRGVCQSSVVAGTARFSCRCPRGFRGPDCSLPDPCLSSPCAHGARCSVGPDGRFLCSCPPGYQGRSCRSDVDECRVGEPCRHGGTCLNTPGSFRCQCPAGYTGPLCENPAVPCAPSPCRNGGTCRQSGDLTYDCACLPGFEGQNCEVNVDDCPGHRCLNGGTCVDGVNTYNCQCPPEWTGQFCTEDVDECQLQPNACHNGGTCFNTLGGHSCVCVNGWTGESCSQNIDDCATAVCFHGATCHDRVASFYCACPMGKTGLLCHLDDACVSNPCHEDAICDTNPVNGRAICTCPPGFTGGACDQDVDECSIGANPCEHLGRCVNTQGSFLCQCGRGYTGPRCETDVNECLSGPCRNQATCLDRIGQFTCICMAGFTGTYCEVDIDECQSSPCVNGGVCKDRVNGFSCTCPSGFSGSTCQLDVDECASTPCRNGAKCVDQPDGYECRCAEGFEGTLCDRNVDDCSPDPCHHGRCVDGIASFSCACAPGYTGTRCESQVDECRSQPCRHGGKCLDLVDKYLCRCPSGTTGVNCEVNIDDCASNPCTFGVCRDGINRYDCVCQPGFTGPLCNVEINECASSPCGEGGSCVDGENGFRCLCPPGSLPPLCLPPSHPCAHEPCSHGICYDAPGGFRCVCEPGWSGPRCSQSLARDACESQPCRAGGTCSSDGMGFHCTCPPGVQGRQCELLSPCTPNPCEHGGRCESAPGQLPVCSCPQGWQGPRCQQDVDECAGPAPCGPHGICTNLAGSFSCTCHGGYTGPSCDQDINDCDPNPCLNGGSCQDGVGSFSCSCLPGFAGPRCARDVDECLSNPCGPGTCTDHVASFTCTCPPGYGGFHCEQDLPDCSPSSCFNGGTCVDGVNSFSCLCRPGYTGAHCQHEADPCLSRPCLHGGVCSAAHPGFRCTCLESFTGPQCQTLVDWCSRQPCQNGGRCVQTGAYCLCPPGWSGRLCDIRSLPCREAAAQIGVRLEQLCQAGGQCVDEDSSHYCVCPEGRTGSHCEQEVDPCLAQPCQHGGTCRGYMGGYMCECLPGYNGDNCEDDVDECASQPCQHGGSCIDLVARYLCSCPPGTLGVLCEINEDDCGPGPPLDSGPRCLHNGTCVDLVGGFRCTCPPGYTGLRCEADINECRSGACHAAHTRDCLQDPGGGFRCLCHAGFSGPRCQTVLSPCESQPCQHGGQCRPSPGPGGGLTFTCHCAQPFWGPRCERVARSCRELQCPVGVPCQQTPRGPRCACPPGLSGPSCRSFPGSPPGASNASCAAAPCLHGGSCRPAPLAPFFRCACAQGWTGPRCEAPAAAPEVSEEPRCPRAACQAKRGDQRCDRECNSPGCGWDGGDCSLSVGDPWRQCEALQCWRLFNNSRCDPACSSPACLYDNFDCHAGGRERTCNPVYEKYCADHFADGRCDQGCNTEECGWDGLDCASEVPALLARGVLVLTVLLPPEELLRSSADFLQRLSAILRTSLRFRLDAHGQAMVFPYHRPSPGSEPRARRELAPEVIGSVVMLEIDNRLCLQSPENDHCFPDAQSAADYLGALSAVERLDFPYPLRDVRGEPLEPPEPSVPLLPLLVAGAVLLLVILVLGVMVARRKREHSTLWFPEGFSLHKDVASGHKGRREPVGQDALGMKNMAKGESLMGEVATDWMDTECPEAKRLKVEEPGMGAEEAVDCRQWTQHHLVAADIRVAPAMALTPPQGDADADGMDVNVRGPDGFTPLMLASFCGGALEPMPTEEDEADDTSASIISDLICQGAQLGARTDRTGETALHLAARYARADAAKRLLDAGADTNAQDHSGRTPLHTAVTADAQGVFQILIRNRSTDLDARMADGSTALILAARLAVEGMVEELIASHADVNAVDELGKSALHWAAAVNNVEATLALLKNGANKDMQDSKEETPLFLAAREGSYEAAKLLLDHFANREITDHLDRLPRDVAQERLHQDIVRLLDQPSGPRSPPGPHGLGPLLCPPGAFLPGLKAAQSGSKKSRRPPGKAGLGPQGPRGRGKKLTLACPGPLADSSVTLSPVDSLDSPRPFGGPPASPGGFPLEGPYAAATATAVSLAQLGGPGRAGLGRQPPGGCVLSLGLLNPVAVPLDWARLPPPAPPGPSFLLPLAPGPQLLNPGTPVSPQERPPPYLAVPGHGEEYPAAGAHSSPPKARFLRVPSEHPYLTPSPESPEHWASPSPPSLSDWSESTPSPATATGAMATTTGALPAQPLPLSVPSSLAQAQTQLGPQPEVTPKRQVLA
# [20] = small-molecule microarray binders of probe aEGFR, primary screen, biochemical, biotinylated probe, 635/667 nm fluorescence (AID 1097); settings: higher = more signal;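 note: probe is a biotinylated anti-EGFR antibody binding compounds printed on slides; score combines fluorescence near 667 nm and signal to noise of each spot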
SMILES,composite z-score [1],composite z-score [2],composite z-score [3],composite z-score [4],composite z-score [5],composite z-score [6],composite z-score [7],z-score [8],composite z-score [9],composite z-score [10],composite z-score [11],z-score [12],z-score [13],z-score [14],composite z-score [15],z-score [16],composite z-score [17],composite z-score [18],composite z-score [19],composite z-score [20]
Cc1ccc(N2C(=O)c3ccccc3[C@](C)(C(=O)NCc3ccccc3)[C@@H]2c2ccc(CO)cc2)nc1,0.625,0.0083,0.0898,-0.369,-0.378,0.64,0.635,0.101 (inactive),0.0665,1.07,0.596,0.34 (inactive),-0.72 (inactive),-0.0557 (inactive),0.945,0.148 (inactive),0.0781,0.184,-0.456,0.108
O=C(O)[C@@H]1C[C@@H]2C(=O)N3CCC[C@H]3C(=O)N2[C@@H]1c1cccc(OCCO)c1,3.06,2.45,0.588,0.648,1.7,2.68,1.49,1.39 (inactive),3.21,1.1,1.53,-0.386 (inactive),-1.98 (inactive),-0.533 (inactive),4.25,1.14 (inactive),1.49,1.95,1.07,1.27
COCCOC(=O)N1C(=O)[C@@]2(c3cc(C#CCC(C(=O)OC)C(=O)OC)ccc31)[C@H](c1ccc(O)cc1)N1[C@H](c3ccccc3)[C@H](c3ccccc3)OC(=O)[C@H]1[C@@H]2C(=O)NC[C@H](O)c1ccccc1,-0.32,0.63,0.0521,0.144,0.147,1.12,1.04,1.15 (inactive),0.169,0.0749,1.38,0.326 (inactive),-0.371 (inactive),0.875 (inactive),2.75,1.81 (inactive),-0.0788,0.171,0.68,0.0153
CCOC(=O)C1=CC[C@@H](c2ccccc2)N(S(=O)(=O)c2ccc(C)cc2)[C@H]1c1cccc(OC)c1,0.154,-0.133,0.0182,0.31,1.34,1.28,0.746,-2.57 (inactive),0.648,-0.0203,1.06,0.498 (inactive),1.52 (inactive),2.05 (inactive),2.19,-0.439 (inactive),0.116,-0.266,0.618,-0.0407
CC(C)C[C@@H]1NC(=O)[C@H]2C[C@@H](C(=O)NCCCCCN)[C@@H](c3cccc(OCCO)c3)N2C1=O,0.721,-0.1,-0.107,0.0414,-0.182,0.896,1.24,-0.599 (inactive),-0.565,-0.0645,0.808,-3.54 (inactive),-0.726 (inactive),-1.04 (inactive),0.872,0.545 (inactive),0.13,-0.993,0.135,-0.14
COc1ccc([Si](C)(C)[C@@H]2[C@@H](CC(=O)N3Cc4ccccc4C[C@H]3CO)O[C@]3(C(=O)N(Cc4ccc(N5CCC5=O)cc4)c4ccccc43)[C@H]2C)cc1,-0.406,0.351,-0.12,0.163,0.291,0.636,0.866,-1.63 (inactive),0.246,-0.23,1.55,0.68 (inactive),1.02 (inactive),3.23 (inactive),2.77,0.409 (inactive),-0.0945,1.32,1.14,-0.0954
Cc1ccc(S[C@]2(C(=O)NC(C)C)CC(=O)N(C(C)C)[C@@H]2c2ccc(CO)cc2I)cc1,-0.244,-0.242,-0.0272,0.145,0.0213,0.637,1.05,-0.13 (inactive),-0.198,0.0749,0.841,-0.466 (inactive),-0.222 (inactive),-0.294 (inactive),1.53,0.529 (inactive),-0.0654,-0.337,-0.196,-0.144
CN(C)CCCCNC(=O)[C@H]1C[C@H]2C(=O)N[C@@H](CCCC[N+](C)(C)C)C(=O)N2[C@H]1c1ccc(O)cc1,-0.334,0.755,-0.136,-0.556,-0.661,-0.506,0.942,3.25 (inactive),-0.31,-0.132,0.366,-0.838 (inactive),0.0639 (inactive),-0.682 (inactive),-0.2,0.744 (inactive),-0.0011,-0.0923,-0.529,-0.194
[N-]=[N+]=NC[C@H](Cc1ccccc1)NC(=O)c1ccccc1,-0.259,0.2,-0.107,-0.168,-0.0596,-0.0451,-0.123,1.43 (inactive),0.135,-0.0618,0.376,-1.02 (inactive),-2.38 (inactive),-1.27 (inactive),0.214,1.56 (inactive),-0.0666,0.014,-0.371,-0.14
C=CCNC(=O)[C@H]1[C@@H]2C(=O)O[C@@H](c3ccccc3)[C@@H](c3ccccc3)N2[C@@H](c2ccc(O)cc2)[C@]12C(=O)N(C(=O)OCCOC)c1ccc(C#CCC(C(=O)OC)C(=O)OC)cc12,-0.114,0.85,-0.0422,0.453,0.719,0.225,1.21,0.172 (inactive),0.376,-0.162,1.56,0.106 (inactive),1.57 (inactive),5.5 (inactive),2.11,0.301 (inactive),-0.0229,1.2,1.11,0.0551

# Reference: PubChem BioAssay
